From the supplement of paper PMC10849652
Targets with a hit are over-represented here; the source holds about 7,900 in all. About 0.6% of all pairs of compound and target were hits. Unmarked numbers belong to inactive results.

Tests used:
Assay in all cases: log2 fold change, soluble protein after heating vs DMSO (PISA); higher = thermal stabilisation; K562 cells, 10 uM, 30 min; active = over 0.2 and 3.5 SD of the protein, either way, in both replicates (recomputed)
[1] = compound: CC1=C(C=C(C=C1)NC(=O)C2=CC(=CC=C2)C(C)(C)C#N)NC3=CC4=C(C=C3)N=CN(C4=O)C
In short: (§1)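 K562 cells (2×10^6 cells/mL) were treated with 10 μM compound for 30 min, and aliquots were heated for 3 min over 48°C-58°C. Pooled aliquots were extracted in PBS with 0.5% NP-40 at 4°C, and the supernatant after 21,000xg for 90 min was measured by TMTpro 16plex LC-MS/MS with channel sums equalised. Reported thermal stability, relative to control samples and from duplicates, is a log2 fold change.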

[2] = compound: CC1=C(C=C(C=C1)NC(=O)C2=CC(=CC=C2)N(C)C)NC(=O)C3=CC=C(C=C3)O
In short: as §1

[3] = compound: CC1=CC=C(C=C1)SC2=C3C=C(SC3=CN=C2)C(=O)N
In short: as §1

[4] = compound: CC1=NC(=CC=C1)C2=C(N=C(N2)C(C)(C)C)C3=CC4=NC=CN=C4C=C3
In short: as §1

[5] = compound: CCCCN(Cc1ccc(C(=O)NO)cc1)C(=O)Nc1ccccc1 [Nexturastat A]
In short: as §1

[6] = compound: CCCS(=O)(=O)Nc1ccc(F)c(C(=O)c2c[nH]c3ncc(-c4ccc(Cl)cc4)cc23)c1F [vemurafenib]
In short: as §1

[7] = compound: CCCS(=O)(=O)Nc1ccc(F)c(C(=O)c2c[nH]c3ncc(Cl)cc23)c1F
In short: as §1

[8] = compound: CCCc1cc(C)[nH]c(=O)c1CNC(=O)c1cc(-c2ccnc(N3CCN(C)CC3)c2)cc2c1cnn2C(C)C
In short: as §1

[9] = compound: CCN(CC)Cc1ccc2cc(COC(=O)Nc3ccc(C(=O)NO)cc3)ccc2c1 [givinostat]
In short: as §1

[10] = compound: CCN(CCCOc1ccc2c(Nc3cc(CC(=O)Nc4cccc(F)c4)[nH]n3)ncnc2c1)CCOP(=O)(O)O [barasertib]
In short: as §1

[11] = compound: CC[C@@H]1C(=O)N(C)c2cnc(Nc3ccc(C(=O)NC4CCN(C)CC4)cc3OC)nc2N1C1CCCC1
In short: as §1

[12] = compound: CC[C@@H]1C(=O)N(C)c2cnc(Nc3ccc(C(=O)N[C@H]4CC[C@H](N5CCN(CC6CC6)CC5)CC4)cc3OC)nc2N1C(C)C [volasertib]
In short: as §1

[13] = compound: CC[C@H](C)N1C=C(C2=C(C=C(C=C21)C3=CN=C(C=C3)N4CCNCC4)C(=O)NCC5=C(C=C(NC5=O)C)C)C
In short: as §1

[14] = compound: CC[C@H](C)[C@@H](C(=O)N[C@@H]([C@@H](C)O)C(=O)N[C@@H](CC(C)C)C(=O)[C@]1(CO1)C)NC(=O)[C@H]([C@@H](C)CC)N(C)C(=O)C [epoxomicin]
In short: as §1

[15] = compound: CCn1c(C(=O)N(C2CC2)C2CC2)cc2c3c(ncn3C)c(Nc3cc(C)n(C)n3)nc21
In short: as §1

[16] = compound: CCn1cc(-c2ccnc3[nH]c(-c4cccc(CN(C)C)c4)cc23)c(-c2ccc(NC(=O)N(C)C)cc2)n1
In short: as §1

[17] = compound: CN(C)CC(=O)Nc1ccc2[nH]c(=O)c3ccccc3c2c1
In short: as §1

[18] = compound: CN(CCOC1=CC=C(C=C1)C[C@H]2C(=O)NC(=O)S2)C3=CC=CC=N3 (racemic) [rosiglitazone]
In short: as §1

[19] = compound: CN1C2=C(C3=C1C(=O)N(N=C3)CC4=CC(=CC=C4)N)SC(=C2)S(=O)C
In short: as §1

[20] = compound: CN1CCC(CNc2ccc3ncc(-c4cccc(OC(F)(F)F)c4)n3n2)CC1
In short: as §1

Sequence of UniProt P49585 (P49585 whole entry, looked up): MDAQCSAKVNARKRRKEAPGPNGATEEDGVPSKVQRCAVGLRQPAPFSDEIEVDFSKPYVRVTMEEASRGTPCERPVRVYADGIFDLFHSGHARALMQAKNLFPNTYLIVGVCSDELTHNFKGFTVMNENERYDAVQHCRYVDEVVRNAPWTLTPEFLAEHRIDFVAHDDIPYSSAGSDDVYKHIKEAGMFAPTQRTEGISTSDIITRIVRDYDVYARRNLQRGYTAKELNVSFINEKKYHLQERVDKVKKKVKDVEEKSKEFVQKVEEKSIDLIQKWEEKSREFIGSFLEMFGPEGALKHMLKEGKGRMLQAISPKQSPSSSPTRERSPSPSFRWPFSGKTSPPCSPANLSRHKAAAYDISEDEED
Sequence of UniProt Q9H3S7 (Q9H3S7 whole entry, looked up): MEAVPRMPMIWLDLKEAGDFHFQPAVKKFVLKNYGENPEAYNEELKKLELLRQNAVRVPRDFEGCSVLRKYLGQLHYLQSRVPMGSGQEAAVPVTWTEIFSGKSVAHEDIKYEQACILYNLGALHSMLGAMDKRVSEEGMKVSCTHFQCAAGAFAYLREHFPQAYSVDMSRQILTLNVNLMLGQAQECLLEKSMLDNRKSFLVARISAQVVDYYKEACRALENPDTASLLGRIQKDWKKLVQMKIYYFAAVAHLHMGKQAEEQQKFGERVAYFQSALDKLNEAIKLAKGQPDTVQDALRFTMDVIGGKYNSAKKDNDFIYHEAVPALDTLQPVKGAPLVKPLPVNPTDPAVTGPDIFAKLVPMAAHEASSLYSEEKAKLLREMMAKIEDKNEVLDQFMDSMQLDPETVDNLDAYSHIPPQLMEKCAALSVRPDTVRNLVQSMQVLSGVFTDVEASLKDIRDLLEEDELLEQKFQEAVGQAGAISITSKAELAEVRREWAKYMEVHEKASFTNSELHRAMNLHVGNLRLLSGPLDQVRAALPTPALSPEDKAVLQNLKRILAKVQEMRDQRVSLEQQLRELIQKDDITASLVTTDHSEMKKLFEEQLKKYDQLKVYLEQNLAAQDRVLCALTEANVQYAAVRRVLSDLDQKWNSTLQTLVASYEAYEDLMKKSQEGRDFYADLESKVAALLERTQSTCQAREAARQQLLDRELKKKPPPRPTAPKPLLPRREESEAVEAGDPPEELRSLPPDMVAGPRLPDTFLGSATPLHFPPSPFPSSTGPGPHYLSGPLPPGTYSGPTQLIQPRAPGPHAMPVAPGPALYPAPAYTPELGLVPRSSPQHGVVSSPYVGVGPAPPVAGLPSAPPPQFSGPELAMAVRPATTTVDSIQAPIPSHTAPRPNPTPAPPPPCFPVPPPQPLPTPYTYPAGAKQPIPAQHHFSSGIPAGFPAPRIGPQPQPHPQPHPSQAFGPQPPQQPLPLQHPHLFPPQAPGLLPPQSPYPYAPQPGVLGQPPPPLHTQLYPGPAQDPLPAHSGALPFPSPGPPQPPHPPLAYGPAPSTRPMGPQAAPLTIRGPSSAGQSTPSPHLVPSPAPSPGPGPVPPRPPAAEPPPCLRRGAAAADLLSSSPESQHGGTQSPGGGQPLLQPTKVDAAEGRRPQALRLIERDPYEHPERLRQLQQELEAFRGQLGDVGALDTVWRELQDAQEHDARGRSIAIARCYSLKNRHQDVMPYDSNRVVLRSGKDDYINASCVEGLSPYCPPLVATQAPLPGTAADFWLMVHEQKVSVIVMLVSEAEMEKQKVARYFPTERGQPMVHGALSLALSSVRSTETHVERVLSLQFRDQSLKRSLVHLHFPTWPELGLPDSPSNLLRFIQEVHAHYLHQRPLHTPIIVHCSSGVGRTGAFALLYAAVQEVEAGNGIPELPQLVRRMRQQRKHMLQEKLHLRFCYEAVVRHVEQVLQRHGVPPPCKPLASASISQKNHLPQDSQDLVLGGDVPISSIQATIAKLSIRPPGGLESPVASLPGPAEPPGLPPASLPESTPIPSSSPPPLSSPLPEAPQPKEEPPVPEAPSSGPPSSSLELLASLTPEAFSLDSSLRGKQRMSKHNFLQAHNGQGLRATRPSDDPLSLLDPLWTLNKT
Sequence of UniProt Q9UMR5 (Q9UMR5 whole entry, looked up): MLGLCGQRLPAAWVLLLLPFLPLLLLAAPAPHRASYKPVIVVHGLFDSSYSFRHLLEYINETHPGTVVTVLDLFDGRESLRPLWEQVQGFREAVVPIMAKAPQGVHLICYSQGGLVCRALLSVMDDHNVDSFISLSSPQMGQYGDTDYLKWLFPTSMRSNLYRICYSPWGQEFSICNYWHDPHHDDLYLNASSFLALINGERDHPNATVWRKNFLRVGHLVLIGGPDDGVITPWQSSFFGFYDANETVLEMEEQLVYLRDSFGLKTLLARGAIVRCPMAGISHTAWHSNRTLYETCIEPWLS
Sequence of UniProt Q8WXF1 (Q8WXF1 whole entry, looked up): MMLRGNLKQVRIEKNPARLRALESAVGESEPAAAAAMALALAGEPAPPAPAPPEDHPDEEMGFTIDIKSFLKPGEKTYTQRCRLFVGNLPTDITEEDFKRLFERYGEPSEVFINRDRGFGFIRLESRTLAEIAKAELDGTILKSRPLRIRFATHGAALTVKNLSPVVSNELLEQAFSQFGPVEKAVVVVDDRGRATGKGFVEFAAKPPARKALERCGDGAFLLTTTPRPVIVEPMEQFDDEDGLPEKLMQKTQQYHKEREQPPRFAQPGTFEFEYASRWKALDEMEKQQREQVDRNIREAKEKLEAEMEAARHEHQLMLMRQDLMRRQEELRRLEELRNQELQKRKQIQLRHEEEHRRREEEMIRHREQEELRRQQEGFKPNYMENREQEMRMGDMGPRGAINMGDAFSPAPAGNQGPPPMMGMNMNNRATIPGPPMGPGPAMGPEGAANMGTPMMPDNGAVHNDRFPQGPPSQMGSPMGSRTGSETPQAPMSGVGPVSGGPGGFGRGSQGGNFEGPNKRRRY
Sequence of UniProt P17980 (P17980 whole entry, looked up): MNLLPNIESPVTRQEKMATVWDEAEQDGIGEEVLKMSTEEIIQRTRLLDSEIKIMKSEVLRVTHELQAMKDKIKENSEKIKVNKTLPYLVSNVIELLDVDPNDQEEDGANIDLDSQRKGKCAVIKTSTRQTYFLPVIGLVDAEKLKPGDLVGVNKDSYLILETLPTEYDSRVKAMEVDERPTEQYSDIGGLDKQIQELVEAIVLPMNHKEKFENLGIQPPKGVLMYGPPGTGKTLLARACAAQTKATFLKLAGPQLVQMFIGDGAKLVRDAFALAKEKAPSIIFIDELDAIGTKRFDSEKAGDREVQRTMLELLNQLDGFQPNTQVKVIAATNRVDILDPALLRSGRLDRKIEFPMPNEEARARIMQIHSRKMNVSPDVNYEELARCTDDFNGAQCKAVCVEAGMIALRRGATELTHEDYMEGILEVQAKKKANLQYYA
Sequence of UniProt Q9Y244 (Q9Y244 whole entry, looked up): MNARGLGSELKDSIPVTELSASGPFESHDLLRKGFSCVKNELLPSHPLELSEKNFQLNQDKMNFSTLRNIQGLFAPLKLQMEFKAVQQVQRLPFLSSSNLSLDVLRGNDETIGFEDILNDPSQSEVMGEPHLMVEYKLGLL
Sequence of UniProt Q05209 (Q05209 whole entry, looked up): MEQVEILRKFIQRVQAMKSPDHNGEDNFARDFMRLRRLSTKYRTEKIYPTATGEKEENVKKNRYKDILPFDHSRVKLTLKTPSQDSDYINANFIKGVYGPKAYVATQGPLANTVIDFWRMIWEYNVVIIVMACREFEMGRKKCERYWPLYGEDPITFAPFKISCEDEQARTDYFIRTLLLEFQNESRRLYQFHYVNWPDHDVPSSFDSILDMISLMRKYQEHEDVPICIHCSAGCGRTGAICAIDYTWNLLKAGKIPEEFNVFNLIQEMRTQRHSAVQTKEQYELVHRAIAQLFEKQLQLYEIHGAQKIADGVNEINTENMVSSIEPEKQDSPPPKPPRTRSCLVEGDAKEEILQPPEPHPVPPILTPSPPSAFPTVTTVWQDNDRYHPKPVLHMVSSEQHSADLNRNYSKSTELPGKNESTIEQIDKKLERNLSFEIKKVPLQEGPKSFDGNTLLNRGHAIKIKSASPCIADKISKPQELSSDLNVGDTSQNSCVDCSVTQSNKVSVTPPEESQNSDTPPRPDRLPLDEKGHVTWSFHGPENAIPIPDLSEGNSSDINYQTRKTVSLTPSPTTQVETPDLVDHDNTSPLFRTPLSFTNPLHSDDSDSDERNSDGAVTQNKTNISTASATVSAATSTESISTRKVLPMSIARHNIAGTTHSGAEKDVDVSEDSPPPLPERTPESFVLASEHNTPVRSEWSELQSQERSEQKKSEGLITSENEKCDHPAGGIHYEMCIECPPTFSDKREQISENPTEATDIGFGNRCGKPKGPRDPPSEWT

Row | Target | log2 fold change [1] | log2 fold change [2] | log2 fold change [3] | log2 fold change [4] | log2 fold change [5] | log2 fold change [6] | log2 fold change [7] | log2 fold change [8] | log2 fold change [9] | log2 fold change [10] | log2 fold change [11] | log2 fold change [12] | log2 fold change [13] | log2 fold change [14] | log2 fold change [15] | log2 fold change [16] | log2 fold change [17] | log2 fold change [18] | log2 fold change [19] | log2 fold change [20]
1 | PTPN12 (UniProt Q05209) | -0.026 | -0.071 | -0.037 | -0.034 | 0.162 | -0.002 | 0.04 | 0.07 | 0.072 | 0.127 | -0.119 | -0.465 (active) | 0.063 | -0.012 | -0.077 | 0.027 | 0.015 | 0.014 | 0.079 | -0.043
2 | PCYT1A (UniProt P49585) | -0.049 | -0.038 | -0.045 | 0.035 | -0.034 | 0.052 | 0.043 | -0.092 | -0.024 | 0.044 | -0.219 | -0.332 (active) | 0.042 | 0.028 | -0.029 | -0.019 | 0.017 | 0.008 | -0.022 | -0.111
3 | PPT2 isoform 3 (UniProt Q9UMR5) | -0.064 | -0.002 | 0.025 | 0.078 | 0 | -0.001 | 0.052 | 0.002 | 0.041 | -0.017 | -0.57 (active) | -0.87 (active) | -0.006 | -0.021 | 0.005 | 0.206 | -0.068 | 0.048 | -0.051 | -0.682 (active)
4 | PSMC3 (UniProt P17980) | 0.013 | 0.02 | -0.024 | -0.051 | 0.034 | -0.063 | -0.055 | 0.002 | -0.034 | -0.059 | 0.032 | 0.179 | -0.021 | -0.319 (active) | -0.028 | 0.079 | -0.031 | -0.038 | 0.021 | 0.018
5 | PTDSS1 (UniProt P48651) | 0.005 | -0.006 | 0.08 | -0.01 | 0.192 | -0.055 | 0.019 | -0.007 | 0.072 | 0.03 | 0.004 | 0.009 | -0.069 | -0.035 | -0.019 | 0.124 | 0 | 0.031 | 0.177 | -0.081
6 | PTPN23 (UniProt Q9H3S7) | -0.062 | -0.049 | -0.009 | 0.002 | -0.015 | 0.025 | 0.051 | 0.088 | 0.107 | 0.047 | -0.163 | -0.453 (active) | 0.019 | 0.013 | -0.024 | -0.006 | 0.073 | 0.017 | 0.016 | -0.106
7 | POMP (UniProt Q9Y244) | 0.024 | 0.075 | -0.069 | 0.076 | 0.145 | -0.023 | -0.023 | 0.016 | -0.045 | 0.054 | 0.097 | -0.049 | 0.008 | 0.581 (active) | -0.005 | 0.021 | -0.018 | -0.059 | -0.02 | -0.004
8 | PSPC1 (UniProt Q8WXF1) | 0.022 | 0.011 | 0.01 | 0.007 | 0.053 | -0.003 | 0.135 | 0.167 | 0.036 | 0.01 | -0.046 | -0.167 | 0.1 | 0.031 | 0.003 | -0.054 | 0.012 | -0.058 | 0.041 | 0.029
